Experimental data reported in PubChem BioAssay (Tox21).
Records with an inconclusive call do not appear. The source made the active and inactive calls. Unless noted, calls come from the whole dose curve; as a rule, active = well fitted curve in the direction sought with a large enough effect in the repeat runs; inconclusive = weak or mixed curves; inactive = no such curve, though single readings can be large; an effect the other way counts as inactive or inconclusive.

Columns and labels:
[1] = qHTS assay for small molecule agonists of the p53 signaling pathway (AID 651631; calls by dose curve; note: nearly all actives have a fitted effect of over 15% in size)
Procedure, shortened: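 Read-out is beta-lactamase FRET fluorescence measured 2 h after substrate addition at room temperature, in HCT-116 cells with a p53 response element-driven reporter exposed to compounds for 16 h at 37 °C.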

[2] = qHTS assay for small molecules that induce genotoxicity in human embryonic kidney cells expressing luciferase-tagged ATAD5 (AID 651632); note: nearly all actives have a fitted effect of over 15% in size
Procedure, shortened: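 A rise in luciferase signal from ATAD5-tagged HEK293T cells marks genetic stress. Cells were exposed to compounds for 16 hr at 37C, 5% CO2, then luciferase was quantified after a 30 min room-temperature incubation with Amplite.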

[3] = qHTS assay for small molecule agonists of the p53 signaling pathway - cell viability (AID 651633; calls by dose curve;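 note: p53RE-bla HCT reporter cells with a stable beta-lactamase p53 reporter; series mostly up to about 83 µM; nearly all actives have a fitted effect of over 30% in size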)
Procedure, shortened: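 p53RE-bla cells were treated with compound for 16 hours at 37 C. Cytotoxicity was then measured as CellTiter-Glo luminescence after 30 min at room temperature.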

[4] = qHTS assay for small molecules that induce genotoxicity in human embryonic kidney cells expressing luciferase-tagged ATAD5 - cell viability (AID 651634; calls by dose curve; note: nearly all actives have a fitted effect of over 25% in size)
Procedure, shortened: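 Cytotoxicity counter-readout: after 15.5 hr compound treatment at 37C, live-cell protease activity in ATAD5-luciferase HEK293T cells measured by CellTiter-Fluor fluorescence, 30 min development at 37C.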

[5] = qHTS assay for small molecule disruptors of the mitochondrial membrane potential - cell viability (AID 720634; calls by dose curve;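 note: human HepG2 liver cancer cells; series mostly up to about 83 µM; nearly all actives have a fitted effect of over 20% in size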)
Procedure, shortened: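 Cytotoxicity was quantified from ATP content by CellTiter-Glo luminescence in the same wells as the MMP dye read-out. HepG2 (2,000 cells/well) were plated overnight and exposed to compounds for 1 hr at 37 C.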

[6] = qHTS assay for small molecule disruptors of the mitochondrial membrane potential (AID 720635); note: potency is the fitted concentration of half-maximal effect
Procedure, shortened: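 HepG2 cells exposed to compound 1 hr at 37C, then Mito-MPS dye 30 min. Ratio read of aggregate (540/590 nm) versus monomer (490/535 nm) fluorescence.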

[7] = qHTS assay to test for compound auto fluorescence at 590 nm (red) in HepG2 cells (AID 720674)
Procedure, shortened: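 HepG2 cells, 2,000 per well in MEM with 10% FBS, attached overnight at 37 C, then got 23 nL compound or DMSO. After 1 hr at 37 C, 5% CO2, red fluorescence was read at 540/590 nm against Rose Bengal sodium as reference.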

[8] = qHTS assay to test for compound auto fluorescence at 535 nm (green) in HepG2 cells (AID 720675)
[9] = qHTS assay to test for compound auto fluorescence at 460 nm (blue) in HEK293 cells (AID 720678); note: potency is the fitted concentration of half-maximal effect
Procedure, shortened: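 Intrinsic compound fluorescence is recorded in live HEK293 cultures after overnight incubation at 37C, 5% CO2, using excitation 405 nm and emission 460 nm. Values are referenced to triamterene.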

[10] = qHTS assay to test for compound auto fluorescence at 590 nm (red) in HEK293 cells (AID 720679)
Procedure, shortened: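 Red autofluorescence, HEK293 cells: 2,000 cells/well; attach 4-5 hr 37C; add 23 nL cpd or DMSO; incubate o/n 37C 5% CO2; read Ex540/Em590; Rose Bengal sodium reference.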

[11] = qHTS assay to test for compound auto fluorescence at 535 nm (green) in HEK293 cells (AID 720680)
[12] = qHTS assay to test for compound auto fluorescence at 460 nm (blue) in HEK293 cell free culture (AID 720681); note: potency is the fitted concentration of half-maximal effect
Procedure, shortened: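 Compounds were added to cell-free DMEM with 10% FBS and fluorescence read directly. The blue channel used 405 nm excitation and 460 nm emission, with triamterene as the reference fluorophore.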

[13] = qHTS assay to test for compound auto fluorescence at 535 nm (green) in HEK293 cell free culture (AID 720682)
Procedure, shortened: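 Fluorescein serves as the green reference fluorophore; each compound's intrinsic emission at 535 nm (excitation 485 nm) is reported as an equivalent amount of that dye, measured in serum-containing DMEM without cells.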

[14] = qHTS assay to test for compound auto fluorescence at 590 nm (red) in HEK293 cell free culture (AID 720683)
Procedure, shortened: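 Cell-free wells of DMEM with 10% FBS received compound, and intrinsic fluorescence was read at excitation/emission 540/590 nm. Values expressed as equivalence to Rose Bengal sodium.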

[15] = qHTS assay to test for compound auto fluorescence at 590 nm (red) in HepG2 cell free culture (AID 720684)
Procedure, shortened: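 Auto fluorescence equivalency versus Rose Bengal sodium, red channel Ex/Em 540/590 nm; compounds in cell-free MEM/10% FBS; DMSO vehicle control.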

[16] = qHTS assay to test for compound auto fluorescence at 460 nm (blue) in HepG2 cell free culture (AID 720685); note: potency is the fitted concentration of half-maximal effect
Procedure, shortened: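 Cell-free plates of MEM plus 10% FBS received 23 nL compound or DMSO vehicle; blue-channel (405/460 nm) intensity scored against triamterene as reference fluorophore.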

[17] = qHTS assay to test for compound auto fluorescence at 535 nm (green) in HepG2 cell free culture (AID 720686)
[18] = qHTS assay to test for compound auto fluorescence at 460 nm (blue) in HepG2 cells (AID 720687)
Procedure, shortened: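 HepG2 cells in MEM with 10% FBS, attached overnight at 37 C, were exposed to compound or DMSO for 1 hr at 37 C, 5% CO2. Blue fluorescence was read at 405/460 nm, with triamterene as reference fluorophore.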

[19] = biological target: Glucocorticoid receptor (Homo sapiens) (UniProt P04150); experiment: qHTS assay to identify small molecule agonists of the glucocorticoid receptor (GR) signaling pathway (AID 720691; active = well fitted activation curve with a large enough effect in the signal ratio in the repeat runs, not every such curve was filed as active; the % refers to the signal ratio)
Procedure, shortened: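 Agonist-mode qHTS in HeLa cells stably expressing a glucocorticoid-response-element beta-lactamase reporter. Fluorescence intensity read with FRET substrate (2 h, room temperature) after 18 h compound treatment at 37 C.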

[20] = biological target: Glucocorticoid receptor (Homo sapiens) (UniProt P04150); experiment: qHTS assay to identify small molecule antagonists of the glucocorticoid receptor (GR) signaling pathway (AID 720692; active = well fitted inhibition curve with a large enough effect in the signal ratio in the repeat runs, not every such curve was filed as active; the % refers to the signal ratio)
Procedure, shortened: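 Inhibition of dexamethasone-driven (5 nM final) beta-lactamase expression was measured in GRE-reporter HeLa cells over 18 h at 37C. Fluorescence was read after 2 h with the B/G FRET substrate at room temperature.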
% is set by controls: 0 for no effect and ±100 for the full control effect; tags give direction and shape of the fitted curve or compound fluorescence and quenching.

Chain of Glucocorticoid receptor (Homo sapiens) (P04150 whole entry, looked up): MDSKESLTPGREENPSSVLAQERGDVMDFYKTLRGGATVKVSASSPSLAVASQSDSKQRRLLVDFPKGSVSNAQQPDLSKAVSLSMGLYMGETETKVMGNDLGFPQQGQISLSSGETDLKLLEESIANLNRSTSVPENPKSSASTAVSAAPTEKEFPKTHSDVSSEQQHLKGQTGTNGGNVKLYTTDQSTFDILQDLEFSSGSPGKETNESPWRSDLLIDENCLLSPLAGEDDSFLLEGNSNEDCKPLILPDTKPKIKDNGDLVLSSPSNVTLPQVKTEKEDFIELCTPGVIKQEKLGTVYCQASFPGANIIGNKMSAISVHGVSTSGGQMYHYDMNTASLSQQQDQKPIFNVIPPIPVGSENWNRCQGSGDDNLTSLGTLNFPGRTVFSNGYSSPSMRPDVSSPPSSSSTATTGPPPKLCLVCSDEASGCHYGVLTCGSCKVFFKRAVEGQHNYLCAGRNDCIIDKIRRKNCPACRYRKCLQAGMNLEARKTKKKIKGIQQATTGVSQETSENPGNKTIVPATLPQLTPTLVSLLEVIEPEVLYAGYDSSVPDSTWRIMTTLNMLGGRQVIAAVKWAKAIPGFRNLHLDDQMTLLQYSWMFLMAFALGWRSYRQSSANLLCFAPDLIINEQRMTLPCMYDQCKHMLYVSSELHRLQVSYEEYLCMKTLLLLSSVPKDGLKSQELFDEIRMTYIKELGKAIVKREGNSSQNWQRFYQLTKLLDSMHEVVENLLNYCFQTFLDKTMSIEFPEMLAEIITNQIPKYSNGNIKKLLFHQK

C[N+](C)(C)CC[N+]1(C)Cc2c(Cl)c(Cl)c(Cl)c(Cl)c2C1
inactive: Potency [1] | Potency [2] | Potency [3] | Potency [4] | Potency [5] | Potency [6] | outcome [7] | outcome [8] | Potency [9] | outcome [10] | outcome [11] | Potency [12] | outcome [13] | outcome [14] | outcome [15] | Potency [16] | outcome [17] | Potency [18] | Potency [19] | Potency [20]

CN(C)CCn1nnnc1SCC1=C(C(=O)O)N2C(=O)[C@@H](NC(=O)Cc3csc(N)n3)[C@H]2SC1
inactive: Potency [1] | Potency [2] | Potency [3] | Potency [4] | Potency [5] | Potency [6] | fluorescence, relative to Rose Bengal [7] -0.434% [at 18.6 µM] | fluorescence, % of fluorescein control [8] -0.0016% [at 18.6 µM] | fluorescence, % of triamterene [9] 0.477% [at 18.6 µM] | fluorescence, % of fluorescent control [10] -0.137% [at 18.6 µM] | fluorescence, % of fluorescein [11] 0.129% [at 18.6 µM] | fluorescence, % of fluorescent control [12] 0.443% [at 18.6 µM] | activity change [13] 0.0595% [at 18.6 µM] | fluorescence, % of fluorescent control [14] 0.0008% [at 18.6 µM] | fluorescence, % of Rose Bengal [15] 0.544% [at 18.6 µM] | fluorescence, % of fluorescent control [16] 0.31% [at 18.6 µM] | fluorescence, % of fluorescein control [17] 0.0098% [at 18.6 µM] | fluorescence, % of fluorescent control [18] 0.222% [at 18.6 µM] | Potency [19] | Potency [20]

NC1CCN(c2cccc(Cl)n2)CC1
inactive: Potency [1] | Potency [2] | Potency [3] | Potency [4] | Potency [5] | Potency [6] | outcome [7] | outcome [8] | Potency [9] | outcome [10] | outcome [11] | Potency [12] | outcome [13] | outcome [14] | outcome [15] | Potency [16] | outcome [17] | Potency [18] | Potency [19] | Potency [20]

c1ccc2cnncc2c1
inactive: Potency [1] | Potency [2] | Potency [3] | Potency [4] | Potency [5] | Potency [6] | outcome [7] | outcome [8] | Potency [9] | outcome [10] | outcome [11] | Potency [12] | outcome [13] | outcome [14] | outcome [15] | Potency [16] | outcome [17] | Potency [18] | Potency [19] | Potency [20]

Cc1cc(C)cc(OCC2CNC(=O)O2)c1 (configuration not stated)
inactive: Potency [1] | Potency [2] | Potency [3] | Potency [4] | Potency [5] | Potency [6] | outcome [7] | outcome [8] | Potency [9] | outcome [10] | outcome [11] | Potency [12] | outcome [13] | outcome [14] | outcome [15] | Potency [16] | outcome [17] | Potency [18] | Potency [19] | Potency [20]

CC(=O)N[C@@H](CCC(N)=O)C(=O)O
inactive: Potency [1] | Potency [2] | Potency [3] | Potency [4] | Potency [5] | Potency [6] | outcome [7] | outcome [8] | Potency [9] | outcome [10] | outcome [11] | Potency [12] | outcome [13] | outcome [14] | outcome [15] | Potency [16] | outcome [17] | Potency [18] | Potency [19] | Potency [20]

Nc1ccc2cc(S(=O)(=O)O)ccc2c1
active: Potency [9] 31.6 µM [fluorescent] | Potency [12] 31.6 µM | Potency [16] 31.6 µM [fluorescent]
inactive: Potency [1] | Potency [2] | Potency [3] | Potency [4] | Potency [5] | Potency [6] | outcome [7] | outcome [8] | outcome [10] | outcome [11] | outcome [13] | outcome [14] | outcome [15] | outcome [17] | Potency [19] | Potency [20]

CCC(=O)/C=C/c1ccc(OC)cc1
inactive: Potency [1] | Potency [2] | Potency [3] | Potency [4] | Potency [5] | Potency [6] | outcome [7] | outcome [8] | Potency [9] | outcome [10] | Potency [12] | outcome [13] | outcome [14] | outcome [15] | Potency [16] | outcome [17] | Potency [19]

CCCCCCCCCCCCCCCCCC(=O)OCCCCCCCCCCCCCC(C)C
inactive: Potency [1] | Potency [2] | Potency [3] | Potency [4] | Potency [5] | Potency [6] | outcome [7] | outcome [8] | Potency [9] | outcome [10] | Potency [12] | outcome [13] | outcome [14] | outcome [15] | Potency [16] | outcome [17] | Potency [18] | Potency [19] | Potency [20]

N[C@@H](CS)C(=O)O
inactive: Potency [1] | Potency [2] | Potency [3] | Potency [4] | Potency [5] | outcome [7] | outcome [8] | Potency [9] | outcome [10] | outcome [11] | Potency [12] | outcome [13] | outcome [14] | outcome [15] | Potency [16] | outcome [17] | Potency [18]
active: Potency [6] 27.7 µM

CO[Si](CCCNCCC[Si](OC)(OC)OC)(OC)OC
inactive: Potency [1] | Potency [2] | Potency [3] | Potency [4] | Potency [5] | Potency [6] | outcome [8] | Potency [9] | outcome [10] | outcome [11] | Potency [12] | outcome [13] | outcome [14] | outcome [15] | Potency [16] | outcome [17] | Potency [18] | Potency [19] | Potency [20]

O=C(O)c1ccc[n+]([O-])c1
inactive: Potency [1] | Potency [2] | Potency [3] | Potency [4] | Potency [5] | Potency [6] | outcome [7] | outcome [8] | Potency [9] | outcome [10] | outcome [11] | Potency [12] | outcome [13] | outcome [14] | outcome [15] | Potency [16] | outcome [17] | Potency [18] | Potency [19] | Potency [20]
